Data on 6 compounds can be found in PubChem BioAssay (NCI).

SMILES strings stand for the structures. Compounds without any hit were thinned out: in the full panel of roughly 83,000, 20% have a hit.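 Results are percent growth after 48 hours of single-concentration exposure. 100 means growth as in untreated cells, lower positive values show inhibition; negative values down to -100 show cell death.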 Calls of active or inactive are those of the source. The calls were made as follows: active = growth percent below 10; inactive = the rest.

In the test the test system is MDA-MB-468 breast. Briefly: NCI-60 one-dose screen, 48 h (100 = growth as untreated, 0 = no growth, -100 = all killed). To be noted: 10 µM unless noted.
Regarding `CCn1c2ccccc2c2cc(C(=O)c3ccc(C)c4ccccc34)ccc21`, the growth is 25.4% (inactive).

As for `CC(CO)NC1CCCCC1` (stereo unspecified), the growth was 107% (inactive).

With `CC(=O)ONc1ccc([N+](=O)[O-])c(C(F)(F)F)c1`, the growth is 118% (inactive).

Consider `CC[C@H](C)[C@H](NC(=O)C12CC(NC)(C1)C2)C(=O)N(C)[C@H](C[C@@H](OC(C)=O)c1nc(C(=O)N[C@@H](Cc2ccccc2)C[C@H](C)C(=O)OC)cs1)C(C)C`, for which the growth is -8.32% (active).

Take `[Cl][Hg][c]1cc(Br)cc(Br)c1`: the growth is 7.71% (active).

Take `CC(=O)O[C@@H]1C2=C(C)C3(CC3)[C@@](C)(O)C(=O)C2=C[C@@]1(C)CO`: the growth is -54% (active).
